From PubChem BioAssay (NCATS) come the findings set out here.

A short description of assay [1]: Primary qHTS for inhibitors of nuclear receptor binding SET domain protein 2 (NSD2) in an isogenic RCH-ACV NSD2 p.E1099K mutant (9B) (AID 1645876). Background: Quantitative high-throughput screening tests each substance at several concentrations.
A short description of assay [2]: Primary qHTS for inhibitors of nuclear receptor binding SET domain protein 2 (NSD2) in an RCH-ACV wild type WT cells (2C) (AID 1645877).

Where “and” joins values, the source holds several entries; their conditions need not be identical. Equal values may be shown once. Results filed as inconclusive are left out. A number with no mark means an inactive call. Calls of active or inactive are those of the source. Calls follow the shape of the dose curve; as a rule, active = well fitted curve in the direction sought with a large enough effect; inconclusive = small, poorly fitted or top-dose-only effect, or another doubt; inactive = no such curve, though single readings can be large; an effect the other way counts as inactive or inconclusive.
% is scaled to controls: 0 for no effect and ±100 for the full control effect; potency is read from the fitted curve at half-maximal effect.
Also: nearly all actives have a fitted effect of over 70% in size.

With `C[C@@H]1O[C@@H](O[C@H]2[C@@H]3C=CO[C@@H](O[C@@H]4O[C@H](CO)[C@@H](O)[C@H](O)[C@H]4O)[C@@H]3[C@@]3(CO)O[C@@H]23)[C@H](OC(=O)/C=C/c2ccccc2)[C@H](O)[C@H]1O`, the Potency result in assay [1] and in assay [2] was “inactive” in each case.
As for `CC1CCC2(OC1)OC1CC3C4CCC5C[C@@H](O[C@@H]6O[C@H](CO[C@@H]7OC[C@@H](O)[C@H](O)[C@H]7O)[C@H](O)[C@H](O)[C@H]6O)CC[C@]5(C)C4CC[C@]3(C)C1C2C` (some centres not stated), the Potency entry in assay [1] and in assay [2] was “inactive” in each case.
As for `C/C=C(\C)C(=O)O[C@H]1[C@@H](O[C@]2(COC(=O)CC(C)C)O[C@H](COC(=O)C(C)CC)[C@@H](OC(C)=O)[C@@H]2O)O[C@H](COC(C)=O)[C@@H](O)[C@@H]1O` (some centres not stated), the Potency entry in assay [1] and in assay [2] was “inactive” throughout.
In the case of `CC1(C(=O)O)CCCC2(C)C3=CCC4CC3(CCC12)CC4CO` (configuration not stated), the Potency entry in assay [1] and in assay [2] was “inactive” in each case.
Consider `COc1cc(O)cc(/C=C/c2ccc(O[C@@H]3O[C@H](CO)[C@@H](O)[C@H](O)[C@H]3O)cc2)c1`, for which the figures for the Potency in assay [1] and in assay [2] were 8.93 µM (active) and 7.96 µM (active), respectively.
For `N[C@@]1(C(=O)O)CC[C@H]2[C@H](C(=O)O)[C@H]21` the same measures were “inactive” and “inactive”.
As to `C[C@@H]1O[C@@H](O[C@H]2[C@H](O)[C@@H](C(=O)O)O[C@@H](O[C@H]3CC[C@@]4(C)C(CC[C@]5(C)C4CC=C4C6CC(C)(C)CC[C@]6(C(=O)O)CC[C@]45C)C3(C)C)[C@@H]2O[C@@H]2OC[C@@H](O)[C@H](O)[C@H]2O)[C@H](O)[C@H](O)[C@H]1O` (some centres not stated), the outcome in assay [1] and in assay [2] was “inactive [at 9.23 µM]” each time.
Take `CC(C)=CCC[C@](C)(O[C@@H]1O[C@H](CO[C@@H]2O[C@H](CO)[C@@H](O)[C@H](O)[C@H]2O)[C@@H](O)[C@H](O)[C@H]1O)C1CC[C@]2(C)[C@@H]1[C@H](O)CC1[C@@]3(C)CC[C@H](O[C@@H]4O[C@H](CO)[C@@H](O)[C@H](O)[C@H]4O[C@@H]4O[C@H](CO)[C@@H](O)[C@H](O)[C@H]4O)C(C)(C)[C@@H]3CC[C@]12C` (some centres not stated): in assay [1], the activity change, negative = viability loss was -10.6% [at 9.23 µM]. The activity change, negative = cell killing in assay [2] was -25.5% [at 9.23 µM].
As to `C[C@@H]1O[C@@H](O[C@H]2[C@@H]3C=CO[C@@H](O[C@@H]4O[C@H](CO)[C@@H](O)[C@H](O)[C@H]4O)[C@@H]3[C@@]3(CO)O[C@@H]23)[C@H](OC(=O)/C=C/c2ccc(O)c(O)c2)[C@H](O)[C@H]1O`, the Potency result in assay [1] and in assay [2] was “inactive” throughout.
With `C[C@H](CCC(=O)O)[C@H]1CC[C@H]2[C@@H]3C[C@H](O)[C@@H]4C[C@H](O)CC[C@]4(C)[C@H]3CC[C@]12C`, the Potency result in assay [1] and in assay [2] was “inactive” each time.
As to `C[C@H]1[C@H](O)O[C@@H]2O[C@@]3(C)CC[C@H]4[C@H](C)CC[C@@H]1[C@@]24OO3`, the values for the Potency in assay [1] and in assay [2] were 1.18 µM (active) and 0.833 µM (active), respectively.
For `CC1(C)CC[C@]2(C(=O)O[C@@H]3O[C@H](CO)[C@@H](O)[C@H](O)[C@H]3O)CC[C@]3(C)C(=CCC4[C@@]5(C)C[C@@H](O)[C@H](O)[C@](C)(C=O)C5CC[C@]43C)[C@@H]2[C@@H]1O` (some centres not stated) the same measures were “inactive” and “inactive”.
On to `CC(=O)O[C@H]1CC[C@@]2(C)C(CC[C@@H](C)[C@]23Cc2c(O)cc4c(c2O3)CN([C@@H](CCC(=O)O)C(=O)O)C4=O)C1(C)C` (some centres not stated), for which the Potency result in assay [1] and in assay [2] was “inactive” each time.
Take `COC(=O)c1ccnc(-c2cc(C(=O)NCCc3ccccc3)ccn2)c1`: the Potency entry in assay [1] and in assay [2] was “inactive” each time.
For `NC(=O)[C@H](O[C@@H]1O[C@H](CO)[C@@H](O)[C@H](O)[C@H]1O)c1ccccc1`, the Potency entry in assay [1] and in assay [2] was “inactive” throughout.
For `COc1ncc(Nc2ncc([C@@H](C)N3CCN(S(C)(=O)=O)CC3)cc2-c2nc(C)nc(N)n2)cc1F`, the Potency in assay [1] was 0.0052 µM (active); in assay [2], 0.0205 µM (active).
As for `O=C(N/N=C/c1ccc(O)c(O)c1)c1cc2ccccc2cc1O`, the Potency is 6.82 µM (active) in assay [1] and 5.41 µM (active) in assay [2].
On to `C[C@H]1O[C@@H](O[C@H]2CC[C@@]3(C)C(CC[C@]4(C)C3CC=C3C5CC(C)(C)CC[C@]5(C(=O)O)CC[C@]34C(=O)O)C2(C)C)[C@H](O)[C@@H](O)[C@@H]1O` (some centres not stated), for which the Potency entry in assay [1] and in assay [2] was “inactive” in each case.
As to `COc1ccc2nc(S(=O)(=O)Cc3ncc(C)c(OC)c3C)[nH]c2c1`, the Potency entry in assay [1] and in assay [2] was “inactive” in each case.
For the compound `COc1cc(C)c(C(=O)O[C@H]2[C@@H](OC(C)=O)[C@H](n3ccc(=O)[nH]c3=O)O[C@@H]2CO)c(OC)c1`, the Potency result in assay [1] and in assay [2] was “inactive” throughout.
With `O=C(CO)[C@@H](O)[C@H](O[C@@H]1O[C@H](CO)[C@H](O)[C@H](O)[C@H]1O)[C@H](O)CO`, the Potency entry in assay [1] and in assay [2] was “inactive” each time.
Regarding `CC1(C)CC[C@]23CO[C@@]4(CCC5[C@@]6(C)CC[C@H](O[C@@H]7OC[C@H](O[C@@H]8O[C@H](CO)[C@@H](O)[C@H](O)[C@H]8O)[C@H](O)[C@H]7O[C@@H]7O[C@H](CO)[C@@H](O[C@@H]8O[C@H](CO)[C@@H](O)[C@H](O)[C@H]8O)[C@H](O)[C@H]7O)[C@@](C)(CO)C6CC[C@@]5(C)[C@]4(C)C[C@H]2OC2OCC(O)C(O)C2O)C3C1` (some centres not stated), the Potency in assay [1] was 0.688 µM (active); in assay [2] it was 1.09 µM (active).
In the case of `CC1OC(OC2C(C)OC(OC3C(O)C(CO)OC(O[C@H]4CC[C@@]5(C)C(CC[C@]6(C)C5CC=C5C7[C@@H](C)[C@H](C)CC[C@]7(C(=O)O)CC[C@]56C(=O)O)C4(C)C)C3O)C(O)C2O)C(O)C(O)C1O` (some centres not stated), the activity change, negative = viability loss in assay [1] is -0.763% [at 9.23 µM]. Moreover, the activity change, negative = cell killing in assay [2] is -0.67% [at 9.23 µM].
For `CC(C)=CCC[C@](C)(O[C@@H]1O[C@H](CO)[C@@H](O)[C@H](O)[C@H]1O)[C@H]1CC[C@]2(C)[C@@H]1[C@H](O)CC1[C@@]3(C)CC[C@H](O)C(C)(C)C3[C@@H](O[C@@H]3O[C@H](CO)[C@@H](O)[C@H](O)[C@H]3O[C@@H]3OC[C@@H](O)[C@H](O)[C@H]3O)C[C@]12C` (some centres not stated) the same measures were -22.1% [at 9.23 µM] and -29.2% [at 9.23 µM].
Turning to `CC(=O)c1ccc(O[C@@H]2O[C@H](CO)[C@@H](O)[C@H](O)[C@H]2O)cc1`, the Potency result in assay [1] and in assay [2] was “inactive” in each case.
Regarding `O=C(O)/C=C/c1cc2c(cc1O[C@@H]1O[C@H](CO)[C@@H](O)[C@H](O)[C@H]1O)OCO2`, the Potency result in assay [1] and in assay [2] was “inactive” each time.
In the case of `CC1CC(=O)C2=C(CCC3(O)C(O)c4c(O)cccc4C(=O)C23O)C1` (configuration not stated), the Potency entry in assay [1] and in assay [2] was “inactive” each time.
As for `CC1(O)CC(O)C2(O)C=COC(O[C@@H]3O[C@H](CO)[C@@H](O)[C@H](O)[C@H]3O)C12` (some centres not stated), the Potency entry in assay [1] and in assay [2] was “inactive” in each case.
As for `O=C(O)C(O[C@@H]1O[C@H](CO[C@@H]2O[C@H](CO)[C@@H](O)[C@H](O)[C@H]2O)[C@@H](O)[C@H](O)[C@H]1O)c1ccccc1` (some centres not stated), the Potency result in assay [1] and in assay [2] was “inactive” in each case.
`C[C@@H]1O[C@@H](O[C@H]2[C@H](OC(=O)[C@]34CCC(C)(C)C[C@H]3C3=CCC5[C@@]6(C)C[C@H](O)[C@H](O[C@@H]7O[C@H](CO)[C@@H](O)[C@H](O)[C@H]7O)[C@@](C)(CO)C6[C@H](O)C[C@@]5(C)[C@]3(C)CC4)OC[C@H](O)[C@@H]2O)[C@H](O)[C@H](O)[C@H]1O[C@@H]1OC[C@@H](O)[C@H](O[C@@H]2OC[C@](O)(CO)[C@H]2O)[C@H]1O` (some centres not stated): the activity change, negative = viability loss in assay [1] is -10.4% [at 9.23 µM]. The activity change, negative = cell killing in assay [2] was -13.7% [at 9.23 µM].
`C[C@@H]1C[C@H]2O[C@@H]2/C=C\C=C\C(=O)Cc2c(Cl)c(O)cc(O)c2C(=O)O1`: the Potency in assay [1] is 488 nM (active) and 640 nM (active); in assay [2], 275 nM (active) and 640 nM (active).
For the compound `COC(=O)C1=COC(O[C@@H]2O[C@H](CO)[C@@H](O)[C@H](O)[C@H]2O)[C@H]2[C@@H]1[C@H](OC(=O)CCc1ccc(O)cc1)C[C@]2(C)O` (some centres not stated), the Potency result in assay [1] and in assay [2] was “inactive” throughout.
For the compound `COC(=O)C1=CO[C@@H](O[C@@H]2O[C@H](CO)[C@@H](O)[C@H](O)[C@H]2O)[C@@H]2C(CO)=CC[C@]12O`, the Potency result in assay [1] and in assay [2] was “inactive” in each case.
`COC(=O)c1c(C)cc(OC(=O)c2c(C)cc(OC)cc2OC)cc1O[C@@H]1O[C@H](CO)[C@@H](O)[C@H](O)[C@H]1O`: the Potency result in assay [1] and in assay [2] was “inactive” in each case.
Regarding `CC1=CC(=O)[C@H]2C(C)(C)CCC[C@]2(C)[C@@]1(O)CO`, the Potency result in assay [1] and in assay [2] was “inactive” in each case.
As for `COc1cc2c(cc1OC)[C@@H]1[C@H](O)[C@@H](OC)C=C3CCN(C2)[C@H]31`, the Potency in assay [1] and in assay [2] was 4.5 µM (active) each time.
With `CC1CCC2(C(=O)O)CCC3(C)C(=CCC4C5(C)CCC(O)C(C)(CO)C5CCC43C)C2C1(C)O` (configuration not stated), the Potency result in assay [1] and in assay [2] was “inactive” in each case.
With `C/C(=C\C=C\C(C)C1CCC2(C)C3CCC4C(C)(C)C(=O)CCC45CC35CCC12C)C(=O)O` (configuration not stated), the Potency result in assay [1] and in assay [2] was “inactive” in each case.
Take `CC(C)(O)/C=C/C1=CC(=O)[C@@](C)(O)C[C@H]1O`: the Potency entry in assay [1] and in assay [2] was “inactive” in each case.
Turning to `CC(Nc1ncnc2nc[nH]c12)c1cc2cccc(Cl)c2c(=O)n1-c1ccccc1` (configuration not stated), the Potency in assay [1] is 0.332 µM (active); in assay [2], 0.468 µM (active).
For `C=CC1(C)CC(OC(=O)/C(C)=C\COC(C)=O)C(C(=C)C(=O)O)C(O)C1C(=C)CO` (configuration not stated) the same measures were “inactive” and “inactive”.
For `C=C(C(=O)OC)C1C(O)CC2(C)C(=O)CCC(O)(CO)C2C1O` (configuration not stated) the same measures were “inactive” and “inactive”.
As for `CC(=O)O[C@@H]1C[C@@H](OC(C)=O)C(C)(C)/C=C/[C@H](C)[C@H](OC(C)=O)[C@@]2(O)C[C@H](C)[C@H](OC(=O)c3ccccc3)[C@@H]2/C=C/1C`, the Potency result in assay [1] and in assay [2] was “inactive” in each case.
Consider `CCCOc1ccc(-c2nc(OC)c3ccccc3n2)cc1`, for which the Potency entry in assay [1] and in assay [2] was “inactive” in each case.
Consider `CC1=C(C(=O)O)/C(=C\CO[C@@H]2O[C@H](CO)[C@@H](O)[C@H](O)[C@H]2O)C(OC(=O)/C=C/c2ccc(O)cc2)C1` (some centres not stated), for which the Potency entry in assay [1] and in assay [2] was “inactive” in each case.
As to `CCC(O)(C(=O)OCc1ccccc1NC(=O)CCC(=O)O)C(C)O` (configuration not stated), the Potency result in assay [1] and in assay [2] was “inactive” throughout.
